Values joined by “and” are separate entries in the source; they are usually repeats but may differ in a detail not shown here. Identical values can stand only once. Records with an inconclusive call do not appear. Values without a mark were called inactive. Active and inactive are the calls of the source. Calls come from the whole dose curve; as a rule, active = well fitted curve in the direction sought with a large enough effect; inconclusive = small, poorly fitted or top-dose-only effect, or another doubt; inactive = no such curve, though single readings can be large; an effect the other way counts as inactive or inconclusive.
target: N-terminal Xaa-Pro-Lys N-methyltransferase 1 (Homo sapiens) (UniProt Q9BV86); assay: Confirmatory qHTS for Inhibitors of N-terminal methyltransferase 1 (NTMT1): MTaseGlo Assay (AID 1645874); settings: NTMT1 enzyme, MTase-Glo SAH luminescence; series mostly up to 100 µM; activity change, negative = inhibition: at the top concentration; note: nearly all actives have a fitted effect of over 65% in size;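 for activity change, negative = inhibition: luminescence from SAH made as NTMT1 methylates SPKRIA peptide using SAM; 0% = DMSO control and -100% = no-enzyme control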
Sequence (Q9BV86 whole entry, looked up): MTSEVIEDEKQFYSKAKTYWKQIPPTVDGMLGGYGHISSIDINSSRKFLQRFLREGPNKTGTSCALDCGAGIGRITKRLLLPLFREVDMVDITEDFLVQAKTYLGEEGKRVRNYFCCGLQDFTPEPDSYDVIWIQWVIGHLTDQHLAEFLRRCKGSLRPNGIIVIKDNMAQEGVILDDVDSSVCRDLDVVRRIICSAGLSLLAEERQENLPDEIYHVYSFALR
Outline: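 NTMT1 (125 nM) preincubated 15 min with compound and 100 uM SAM, then 1 uM SPKRIA peptide added for 30 min at room temperature. SAH detected by MTase-Glo luminescence; normalized to no-enzyme and DMSO controls, fitted to 4-parameter Hill.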
Potency is the fitted concentration of half-maximal effect.

| SMILES | Potency | activity change, negative = inhibition [%] |
| --- | --- | --- |
| COc1cccc(OCCCN)c1-c1cc(Nc2cnc(C#N)cn2)n[nH]1 | 50.1 µM (active) and 21.8 µM (active) | – |
| CN(C)C(=O)Nc1cc(-c2ccccc2)ccc1N(C)C | – | -9.76 |
| COc1cc2c(Nc3cc(F)c(Cl)c(Cl)c3)ncnc2cc1OCC1CCCN(C)CCC1 | 31.6 µM (active) | – |
| COc1ccc2nc(-c3cc(OC)c(OC)c(OC)c3)cc(C(=O)NCC(=O)Nc3ccc(C(C)=O)cc3)c2c1 | – | 0.621 |
| O=C(Nc1ccccc1)c1ccc(Nc2nnc(-c3ccc(O)cc3)c3ccccc23)cc1 | – | -5.6 |
| O=S(=O)(Cc1ccccc1)Nc1ccc(-c2ccc3c(cnn3-c3ccc(F)cc3)c2)c(C(F)(F)F)c1 | – | 11.2 |
| Cc1ccc(NC(=O)N2CCN(c3nc(N)nc4sc(-c5cccnc5)nc34)CC2)cc1 | – | -19.7 |
| COc1ccc2cc3c(NC(=O)c4ccco4)nn(C)c3nc2c1 | – | -8.56 |
| Cc1[nH]c(/C=C2\C(=O)Nc3cc(-c4ccccc4)ccc32)c(C)c1CCC(=O)O | 49.4 µM (active) | – |
| O=C(O)c1cc(N(Cc2ccc(C3CCCCC3)cc2)C(=O)c2ccc(Oc3ccccc3)cc2)ccc1O | 30.8 µM (active) | – |
| N#Cc1ccc(Nc2nc(-c3ccc(O)cc3O)cs2)cc1C(F)(F)F | – | -13.4 |
| NCCOc1cc(C(=O)Nc2cc(OCCN)c3ccccc3n2)nc(C(=O)Nc2cc(OCCN)c3ccccc3n2)c1 | 43.5 µM (active) | – |

system: not listed separately; assay: Primary qHTS for inhibitors of nuclear receptor binding SET domain protein 2 (NSD2) in an isogenic RCH-ACV NSD2 p.E1099K mutant (9B) (AID 1645876); settings: RCH-ACV (leukaemia line) NSD2 E1099K (9B) viability, CellTiter-Glo, 72 h; series mostly up to 44.9 µM; activity change, negative = viability loss: at the top concentration; note: nearly all actives have a fitted effect of over 70% in size; for activity change, negative = viability loss: % is set by controls: 0 for no effect and ±100 for the full control effect

| SMILES | Potency | activity change, negative = viability loss [%] | outcome |
| --- | --- | --- | --- |
| CC(C)c1ccc(-c2cc(=O)c3ccccc3o2)cc1 | 23 µM (active) | – | – |
| Fc1ccc(-n2cc(CCCCN3CCC4(CC3)OCc3ccccc34)c3ccccc32)cc1 | 7.28 µM (active) | – | – |
| CC(C)CCNC(=O)c1ccc2c(c1)nc(Nc1n[nH]c3ccc(-c4ccccc4OC(F)(F)F)cc13)n2C1CCC(O)CC1 (centres undefined) | 10.3 µM (active) | – | – |
| COc1cc(N2CCC(N)CC2)ccc1Nc1ncc(Cl)c(-c2c[nH]c3ccccc23)n1 | 1.45 µM (active) and 1.66 µM (active) | – | – |
| COc1cccc(OCCCN)c1-c1cc(Nc2cnc(C#N)cn2)n[nH]1 | 0.0103 µM (active) | – | – |
| O=C(NCc1ccccc1)c1ccc2c(=O)n(-c3cccc(C(F)(F)F)c3)c(=S)[nH]c2c1 | – | -19.9 | – |
| CN[C@H]1CC[C@@H](c2ccc(Cl)c(Cl)c2)c2ccccc21 | 6.68 µM (active) and 9.34 µM (active) | – | – |
| Cc1ccc(C(=O)Nc2ccc(CN3CCN(C)CC3)c(C(F)(F)F)c2)cc1C#Cc1cnc2[nH]ncc2c1 | 11.5 nM (active) and 26.3 nM (active) | – | – |
| CC(C)NC(=O)COc1cccc(-c2nc(Nc3ccc4[nH]ncc4c3)c3ccccc3n2)c1 | 7.42 µM (active) | – | – |
| COc1cc2c(Nc3cc(F)c(Cl)c(Cl)c3)ncnc2cc1OCC1CCCN(C)CCC1 | 3.25 µM (active) | – | – |
| CN1CCC(NC(=O)c2cc(-c3c(O)cc(O)cc3Oc3ccc([N+](=O)[O-])cc3)on2)CC1 | 0.23 µM (active) | – | – |
| O=C(Nc1ccc(-n2nc(C(F)(F)F)cc2C(F)(F)F)cc1)c1ccncc1F | 20.5 µM (active) | – | – |
| COc1ccc2nc(-c3cc(OC)c(OC)c(OC)c3)cc(C(=O)NCC(=O)Nc3ccc(C(C)=O)cc3)c2c1 | 12.9 µM (active) | – | – |
| COc1ccc(NC(=O)c2ccc(-c3ccc(C(=N)N)cc3C)cc2)cc1N1CCN(C)CC1 | – | -14.8 | – |
| COC(=O)c1ccc2c(c1)nc(NC(=O)c1ccccc1)n2CCCc1ccccc1 | – | – | inactive |
| COc1cc(-c2cn(C3CCc4c(F)cccc4N(CC(F)(F)F)C3=O)nn2)ccc1-n1cnc(C)c1 (centres undefined) | 18.3 µM (active) | – | – |

| SMILES | Potency | activity change, negative = viability loss [%] | outcome |
| --- | --- | --- | --- |
| COc1cc2ncnc(Oc3ccc(CC(=O)Nc4cnn(C(C)C)c4)cc3)c2cc1OC | 16.3 µM (active) | – | – |
| C=C(C)[C@@H]1CC=C(COC(=O)NC(=O)c2ncn3c(=O)n(C)nnc23)CC1 | – | -23.6 | – |
| Cc1nc(C(=O)N2CCC[C@H]2Cc2nnc(-c3ccccc3)o2)c(-c2ccccc2F)s1 | – | -25.6 | – |
| O=S(=O)(Cc1ccccc1)Nc1ccc(-c2ccc3c(cnn3-c3ccc(F)cc3)c2)c(C(F)(F)F)c1 | 18.3 µM (active) | – | – |
| Cc1ccc(NC(=O)N2CCN(c3nc(N)nc4sc(-c5cccnc5)nc34)CC2)cc1 | 0.258 µM (active) | – | – |
| CC(=O)NCc1cccc(OC[C@@H](O)CNCCc2ccc(NS(=O)(=O)c3ccccc3)cc2)c1 | – | -12.2 | – |
| CCN(c1cc(-c2ccc(CN3CCOCC3)cc2)cc(C(=O)NCc2c(C)cc(C)[nH]c2=O)c1C)C1CCOCC1 | – | -26.5 | – |
| Cc1[nH]c(/C=C2\C(=O)Nc3cc(-c4ccccc4)ccc32)c(C)c1CCC(=O)O | 23 µM (active) | – | – |
| FC(F)(F)c1ccccc1-c1cc(C(F)(F)F)c2nc(C3=NOC4(CCCCC4)C3)[nH]c2c1 | 18.3 µM (active) | – | – |
| OC(CC1c2ccccc2-c2cncn21)C1CCCCC1 (centres undefined) | 23 µM (active) | – | – |
| O=c1cc(N2CCN(c3cccc(C(F)(F)F)c3)CC2)[nH]c(=O)n1C1CCCCC1 | – | -30.6 | – |
| O=C(NC1CCC1)c1ccc(C#Cc2cccc(F)c2)nc1 | – | -30.8 | – |
| CCO[C@H]1CN(C2CCC(O)(c3ccc4c(c3)OCO4)CC2)C[C@@H]1NC(=O)CNC(=O)c1cccc(C(F)(F)F)c1 (some centres undefined) | – | -17.9 | – |
| N#Cc1ccc(Nc2nc(-c3ccc(O)cc3O)cs2)cc1C(F)(F)F | 16.3 µM (active) | – | – |
| NCCOc1cc(C(=O)Nc2cc(OCCN)c3ccccc3n2)nc(C(=O)Nc2cc(OCCN)c3ccccc3n2)c1 | 4.09 µM (active) and 7.42 µM (active) | – | – |
| COc1ccc(N(C(=O)Nc2c(C)cccc2C)c2cc(Nc3ccc(N4CCN(C)CC4)cc3)ncn2)c(OC)c1 | 10.3 µM (active) | – | – |
